Laboratory results as given in ChEMBL document CHEMBL1157539, “Thousands of chemical starting points for antimalarial lead identification” (Nature, 2010).

Each compound was assayed on Plasmodium falciparum (assay: GSK_TCMDC: Inhibition of Plasmodium falciparum Dd2 in whole red blood cells, using parasite LDH activity as an index of growth. Test compounds present at 2uM).
Type: functional
`Oc1cc(Nc2ccnc3cc(-c4cccc(CN5CCOCC5)c4)ccc23)c(F)cc1Cl` showed an Inhibition of 89%.
With `CCCCCCOc1ccc(C(=O)N(Cc2ccccc2)c2c(-c3ccccc3)nc3cc(C)ccn23)cc1` the Inhibition was 96%.
`CC(C)(C)SCC(O)Cn1c2ccc(Br)cc2c2cc(Br)ccc21` (stereo not given) was tested, and the Inhibition was 79%.
In the case of `CN1CCN(c2ccc(CNc3ccc4ncc(-c5cccc(OC(F)(F)F)c5)n4n3)cc2)CC1`, the Inhibition is reported as 78%.
`N#Cc1ccc(CN2CCC(Oc3ccc(NC(=O)c4ccco4)cc3Cl)C2)cc1.O=C(O)C(F)(F)F` (stereo not given) showed an Inhibition of 95%.
`COc1ccc(/C=C/C(=O)N2CCc3cc4nccc(N5CCN6CCC[C@H]6C5)c4cc32)cc1` showed an Inhibition of 98%.
`O=C(Nc1ccc(C(F)(F)F)cc1)c1cccc(S(=O)(=O)NC2CCN(CC3CCCCC3)CC2)c1.O=C(O)C(F)(F)F` gave an Inhibition of 12%.
In the case of `Cc1cccc2nc(-c3cccc(-c4cccc(NC(=O)c5cnccc5C(F)(F)F)c4)c3)[nH]c12`, the Inhibition is reported as 47%.
With `C[C@H](Cc1ccc(OCCCCCCCOc2ccc(C[C@@H](C)NC[C@H](O)c3cccc(Cl)c3)cc2)cc1)NC[C@H](O)c1cccc(Cl)c1.Cl` the Inhibition was 97%.
`CC(C)c1cccc(OCC2CCN(c3ncc(C(=O)Nc4ccccc4)cc3Cl)CC2)c1` was tested, and the Inhibition was 88%.
`N[C@@H](Cc1cc(I)c(Oc2ccc(O)c(C(=O)O)c2)c(I)c1)C(=O)O` gave an Inhibition of 21%.
With `CC1(C)CCCN(C(=O)c2cccc(-n3nc(-c4ccc(Cl)cc4)cc3N)c2)C1` the Inhibition was 98%.
For `CCCc1ccccc1Nc1nc(C)cc(N(CC)CCCN2CCCCC2)n1.O=C(O)C(F)(F)F`, the Inhibition was 49%.
Work on `CCc1cn(CC(=O)N(CCOc2ccc(-c3ccc(C(F)(F)F)cc3)cc2)CCN(CC)CC)c(SCc2ccc(F)cc2)nc1=O` yielded an Inhibition of 29%.
Work on `O=C1NC(c2ccc(N3CCCCCC3)cc2)Nc2ccccc21` (stereo not given) yielded an Inhibition of 96%.
`Cc1cc(C)c(O)c(-c2cc(C(=O)Nc3ccc(S(=O)(=O)N4CC(C)OC(C)C4)cc3)[nH]n2)c1` (stereo not given) gave an Inhibition of 16%.
With `Cl.NC(=O)Nc1ccc2cn[nH]c2c1` the Inhibition was 0%.
In the case of `Cc1cc(-c2nc3ccc(C(=O)NCc4ccccc4)cc3n2C2CCN(C(=O)c3ccc(-c4ccccc4)cc3)CC2)ccn1`, the Inhibition is reported as 97%.
`CC(C)c1ncc(-c2ccncc2)c(C2CCC(CNC(=O)c3ccncc3)CC2)n1` (stereo not given) was tested, and the Inhibition was 49%.
For `CNC(=O)c1cc(F)c(F)cc1Nc1nc(Nc2cccc(CS(C)(=O)=O)c2)ncc1Cl.O=CO`, the Inhibition was 90%.
Work on `Cc1cc(=NN=Cc2cccc(Cl)c2)c2ccccc2[nH]1` yielded an Inhibition of 100%.
`COc1ccc(NS(=O)(=O)c2ccc(C(=O)Nc3ccc(OC(F)(F)F)cc3)cc2)cc1N1CCN(CC2CC2)CC1.O=C(O)C(F)(F)F` gave an Inhibition of 0%.
Work on `Cc1ccccc1Nc1nc(NCCCO)c2ccccc2n1.Cl` yielded an Inhibition of 50%.
`O=C(Nc1cccc(OC2CCN(Cc3ccc(F)cc3)CC2)c1)c1ccc(C(F)(F)F)cc1.O=C(O)C(F)(F)F` gave an Inhibition of 6%.
Work on `C[C@@H]1CC[C@H](NC(=O)[C@H](CC2CCCC2)NC(=O)N2CCNCC2)C(=O)CN1S(=O)(=O)c1ccccn1.O=C(O)C(F)(F)F` yielded an Inhibition of 19%.
Compound `CCOC(=O)c1ccc(NC(=O)N[C@@H](Cc2ccc(O)cc2)C(=O)NC2CCN(Cc3ccc4c(c3)OCO4)CC2)cc1.O=C(O)C(F)(F)F` has an Inhibition of 24%.
For `CC(C)(CNC(=O)[C@@H]1CCCN(Cc2ccc(Cl)cc2)C1)c1nc(-c2ccc(Cl)c(O)c2)c(-c2ccncc2)[nH]1.Cl`, the Inhibition was 37%.
`CN(C)Cc1cccc(-c2ccc(NC(=O)c3ccc4c(=O)n(CCN5CCCCC5)cnc4c3)cc2)c1` was tested, and the Inhibition was 67%.
In the case of `COCC(C)n1c(SCC(=O)Nc2cc(C(F)(F)F)ccc2Cl)nc2ccccc2c1=O` (stereo not given), the Inhibition is reported as 96%.
With `CCc1ccc(C2CCN(CCCCNC(=O)c3ccc(NC(=O)c4ccc(Cl)cc4)cc3)CC2)c(OCCO)c1` the Inhibition was 100%.
Compound `CN(C)C=Nc1ccc(OCCCCCCOc2ccc(N=CN(C)C)cc2)cc1.Cc1ccc(S(=O)(=O)O)cc1` has an Inhibition of 94%.
`Fc1cccc(C=NN=c2cc[nH]c3ccc(C(F)(F)F)cc23)c1` showed an Inhibition of 97%.
`COc1ccc2nccc(N3CCC(CCNCc4ccc5c(n4)NC(=O)CS5)CC3)c2n1.Cl` was tested, and the Inhibition was 75%.
Compound `c1ccc(CCNc2ncnc3c2[nH]c2ccccc23)cc1` has an Inhibition of 94%.
With `CCc1ccc(CN2CCCCC(NC(=O)c3cc(-c4ccccc4F)cs3)C2)cc1.O=C(O)C(F)(F)F` (stereo not given) the Inhibition was 12%.
